Screens from PubChem.
MEKK2 WT-MEK5: modulators of MEK5 binding to wildtype MEKK2, primary screen, biochemical, multiplex bead flow cytometry, Alexa488-MEK5. Alexa488-MEK5 binding to MEKK2 WT; actives lie on both sides. binding response (% of control), % at 10 µM. actives 1.1% (n = 290,000); in the data active = binding response below about 67% or above about 130%; inconclusive = no clear call, values can overlap the other calls; inactive = in between
MEKK3 PB1 HTS: modulators of MEKK3-MEK5 PB1 binding, primary screen, biochemical, wildtype MEKK3, multiplex bead flow cytometry, Alexa488-MEK5; AID 1529, 2009; Mitogen-activated protein kinase kinase kinase 3 (Homo sapiens), Q99759; binding response (% of control), % at 10 µM; actives 1.4% (n = 290,000); bead-based flow cytometry, Alexa488-MEK5 binding to MEKK3; actives lie on both sides; 0 = blocked by unlabeled MEK5, 100 = vehicle;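 active = binding response more than 3 SD above or below the average of its plate-row segment, actives on both sides; inconclusive = wells at one plate position flagged as instrument error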;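 also: Alexa488 bead fluorescence after subtracting the streptavidin-only scavenger bead signal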
Target sequence (Q99759 whole entry, looked up): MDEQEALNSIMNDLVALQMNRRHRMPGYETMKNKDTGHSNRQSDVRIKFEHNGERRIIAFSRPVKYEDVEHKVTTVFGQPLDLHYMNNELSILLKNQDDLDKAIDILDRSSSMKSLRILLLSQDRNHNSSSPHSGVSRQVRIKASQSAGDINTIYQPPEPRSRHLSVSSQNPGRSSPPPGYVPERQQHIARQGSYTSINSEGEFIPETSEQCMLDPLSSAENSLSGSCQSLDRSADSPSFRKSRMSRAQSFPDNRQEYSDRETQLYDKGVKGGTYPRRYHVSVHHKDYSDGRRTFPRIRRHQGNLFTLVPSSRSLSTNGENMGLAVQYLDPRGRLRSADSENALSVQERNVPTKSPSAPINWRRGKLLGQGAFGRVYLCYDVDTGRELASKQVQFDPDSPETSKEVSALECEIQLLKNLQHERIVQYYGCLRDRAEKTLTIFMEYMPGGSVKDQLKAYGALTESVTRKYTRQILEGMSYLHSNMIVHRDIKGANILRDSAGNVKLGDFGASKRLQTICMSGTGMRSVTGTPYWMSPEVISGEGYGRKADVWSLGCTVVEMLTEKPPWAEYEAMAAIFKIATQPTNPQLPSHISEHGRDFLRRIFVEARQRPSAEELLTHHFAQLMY
Rce1 inh: yeast Rce1p protease inhibitors, primary screen, biochemical, fluorescence, cell-free homogeneous; actives 0.27% (n = 290,000); yeast membranes, quenched prenylated peptide cleavage fluorescence; calls only; CAAX prenyl protease 2 (Saccharomyces cerevisiae (strain ATCC 204508 / S288c)), Q03530;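 active = fall in fluorescence gain of 50% or more versus controls, with final raw signal at or below 3038400; inconclusive = same 50% fall but final raw signal above 3038400; inactive = fall in fluorescence gain under 50%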;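 also: plate controls were neutral control wells for no effect and wells lacking membranes for full effect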
UBC13 polyUb: UBC13 polyubiquitin chain formation inhibitors, primary screen, biochemical, TR-FRET, uHTS. Ubiquitin-conjugating enzyme E2 N (Homo sapiens), P61088. inhibition, % at 20 µM. actives 0.47% (n = 330,000). AID 485273, 2010; in the data active = inhibition above about 45%, passing the limit was not always enough; inconclusive = no clear call, values can overlap the other calls
MEKK2 mut-MEK5: MEK5 binding signal on mutant MEKK2 PB1, primary screen, biochemical, multiplex bead flow cytometry, Alexa488-MEK5; Alexa488-MEK5 binding to MEKK2 mutant; percent response, % at 10 µM; actives 0.35% (n = 290,000); in the data active = percent response above about 24%, passing the limit was not always enough
MEKK2wt confirm: modulators of MEK5 binding to wildtype MEKK2, confirmation, biochemical, single concentration, multiplex bead flow cytometry | shares compounds with MEKK3 PB1 HTS | Alexa488-MEK5 binding to MEKK2 WT; actives lie on both sides | binding response (% of control), % at 10 µM | actives 2.4% (n = 5,900) | AID 1892, 2009; in the data active = binding response below about 16% or above about 210%; inactive = in between
MEKK2mut-MEK5: mutant MEKK2 PB1-MEK5 binding signal retest – biochemical, single concentration, multiplex bead flow cytometry, confirmation. percent response, % at 10 µM. shares compounds with MEKK3 PB1 HTS. actives 2% (n = 5,900). Alexa488-MEK5 binding to MEKK2 mutant. AID 1893, 2009; in the data active = percent response mostly above about 71%, no sharp cut-off; inactive = mostly below about 38%;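 also: higher means compound restores mutant binding toward wildtype level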
MEKK3-MEK5 inh: MEKK3 wild-type PB1 binding to MEK5, inhibitors, confirmation, biochemical, bead multiplex flow cytometry, single concentration, wildtype. AID 1894, 2009. binding response (% of control), % at 10 µM. shares compounds with MEKK3 PB1 HTS. Alexa488-MEK5 binding to MEKK3; active compounds read low. actives 1.8% (n = 5,900);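 active = binding response below 72% of control, or above a set upper limit, though filed actives all read lower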;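 also: 100% = DMSO only wells and 0% = binding blocked by excess unlabeled MEK5; lower values mean stronger disruption of MEK5 binding to MEKK3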
* marks the source's active call; other numbers are inactive results; i = inactive; ? = inconclusive; nt = no result shown; [ ] = remark or other dose. In the library only some 2.5% were active in any assay of this set; here they are far more common.

SMILES	MEKK2 WT-MEK5	MEKK3 PB1 HTS	Rce1 inh	UBC13 polyUb	MEKK2 mut-MEK5	MEKK2wt confirm	MEKK2mut-MEK5	MEKK3-MEK5 inh
CN(C)CCCN(C(=O)c1ccc(S(=O)(=O)N2CCCCCC2)cc1)c1nc2ccc(F)cc2s1	158.0*	110.0	i	20.0	21.0	154.0	37.0	105.0
CC(C)c1csc(CN2CCC(N3CCC(C(=O)NCC4CCCO4)CC3)CC2)n1 (configuration not stated)	97.0	102.0	i	11.1	0.0	nt	nt	nt
CC1CN(C(=O)/C=C/c2ccc(SC(F)F)cc2)CC(C)O1 (configuration not stated)	105.0	108.0	i	1.4	8.0	nt	nt	nt
CC(=O)Nc1sc(N/N=C/c2ccccc2)nc1-c1ccc(C)cc1	97.0	100.0	nt	0.6	0.0	nt	nt	nt
CC1=CC(C)(C)n2c(O)c(N=N)c3cc(C)cc1c32	105.0	141.0*	i	-1.0	1.0	103.0	3.0	103.0
CN(C(=O)CS(=O)(=O)c1cccc(Cl)c1)c1ccccc1	94.0	94.0	i	0.9	-7.0	nt	nt	nt
O=C(COC(=O)CCC(=O)c1cccs1)Nc1ccccc1C(F)(F)F	nt	nt	nt	0.6	nt	nt	nt	nt
N=c1c2c(-c3ccccc3)c(-c3ccccc3)n(Cc3ccco3)c2ncn1Cc1ccccc1	156.0*	110.0	i	40.0	17.0	162.0	40.0	105.0
CN(C(=O)C(=O)c1cn(CC(=O)N2CCCC2)c2ccccc12)C1CCCCC1	108.0	103.0	i	-6.4	5.0	nt	nt	nt
CCOC(=O)C(CCCOc1ccccc1)C(=O)OCC	65.0	43.0*[inhibitor]	i	4.2	-35.0	96.0	-5.0	101.0
C#CCOCCOCCOCCNc1nc(N2CCN(C(=O)CCCCCCCCCCNC(=O)[C@@H](CCSC)n3cc(CCO)nn3)CC2)nc(N2CCN(C(=O)CCCCCCCCCCNC(=O)[C@@H]([C@H](C)O)n3cc(C)nn3)CC2)n1	nt	nt	nt	22.0	nt	nt	nt	nt
Cc1nc(-c2ccccc2)sc1C(=O)NN	100.0	109.0	i	5.0	0.0	nt	nt	nt
O=C(Nc1cccc2ccccc12)NC1CCCCC1	105.0	105.0	i	4.2	7.0	nt	nt	nt
CCOCCCNC(=O)CCn1nc(-c2ccc(Cl)cc2)ccc1=O	105.0	103.0	i	-2.7	1.0	nt	nt	nt
Clc1ccc(OCCCN2CCCC2)cc1Cl	107.0	131.0*	i	-4.5	1.0	115.0	5.0	104.0
CC(=O)Nc1ccc(-c2sc(Nc3cccc4ccccc34)n[n+]2-c2ccccc2)cc1	159.0*	104.0	i	14.6	10.0	136.0	15.0	107.0
O=C(c1ccccc1F)N1CCN(S(=O)(=O)c2ccc3c(c2)OCCO3)CC1	103.0	103.0	i	-1.8	2.0	nt	nt	nt
O=C(NCc1cccnc1)C(=O)NCC1OCCN1S(=O)(=O)c1ccc(F)cc1 (configuration not stated)	82.0	77.0	i	-6.8	9.0	nt	nt	nt
COc1ccc(CNC(=O)CCn2nc(C)c3c(C)n(-c4ccccc4)nc3c2=O)c(OC)c1	98.0	100.0	i	-1.1	1.0	nt	nt	nt
COc1ccc(C)cc1Nc1n[n+](-c2ccccc2)c(-c2ccc(SC)cc2)s1	128.0	105.0	i	20.3	29.0*	121.0	9.0	101.0
C(=C\c1nc(N2CCCCCC2)c2ccccc2n1)/c1ccccc1	144.0*	100.0	i	25.5	17.0	154.0	19.0	108.0
C=CCC(C)(NCc1ccccc1)c1ccco1 (configuration not stated)	2.0*[inhibitor]	2.0*[inhibitor]	i	-3.2	-16.0	106.0	1.0	97.0
COC(=O)c1ccc(Oc2ccc(C(F)(F)F)cn2)cc1	129.0	152.0*	i	5.4	7.0	103.0	-2.0	96.0
